Over roughly 59,000 sequences, the read-out has its median near -0.00055; the lowest 2% begin near -2. Many of the other results were omitted from the sample, so the lowest values are more common in it than they were.

The nature of this experiment: Identification of proteins required for the processing of the EWS-FLI1 nascent transcript.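 Further: robust z of luciferase light less the median z of siRNAs with the same seed.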 The settings on record: TC32 Ewing sarcoma NR0B1-luc vs CMV-luc (EWS-FLI1 target promoter against control promoter), 48 h; screened at 20 nM (by protocol). The procedure: Ewing sarcoma (ES) cells depend on the EWS-FLI1 fusion transcription factor for cell survival. Using an assay of EWS-FLI1 activity and genome-wide siRNA screening we have identified proteins required for the processing of the EWS-FLI1 nascent transcript. Parallel genome-wide siRNA-mediated RNAi screens were conducted in Ewing sarcoma TC32 cell lines expressing a luciferase (luc) reporter protein driven by either the promoter of the EWS-FLI1 target gene NR0B1 (TC32-NR0B1-luc) or the CMV promoter (TC32-CMV-luc). Luciferase activity was assessed 48 hours post siRNA-transfection.
Twenty microl of serum-free media containing Lipofectamine RNAiMax (0.05 microl) was added to wells containing siRNA (0.8 pmol). Lipid and siRNA were allowed to complex for 45 min at ambient temperature before addition of 600 cells in RPMI-1640, 20% FBS to yield final transfection mixtures containing 20 nM siRNA in RPMI-1640, 10% FBS. Luciferase expression was measured using OneGlo (Promega, Madison, WI). The genome-wide screening campaign was conducted using Ambion's human genome library version 4.1 (Ambion, Austin TX). This library targets approximately 21000 human genes, three siRNAs per gene. Each siRNA is arrayed in an individual well of a 384-well plate. Parallel transfections were conducted in TC32-NR0B1-luc and TC32-CMV-luc cell lines and luciferase expression (OneGlo, Promega) was assayed 48 h later on a PerkinElmer Envision 2104 Multilabel plate reader (PerkinElmer, Waltham, MA). Qiagen's AllStars Negative control was incorporated on all screening plates for normalization (16 wells per plate). Qiagen, Germantown, MDsiGL4 was incorporated as a positive transfection control (16 wells per plate) on all plates. […] The raw luciferase data for the NR0B1- and CMV-luc screens were normalized and z-score-MAD transformed using standard methods (Chung et al., 2008). The miRNA-like seed sequence of every siRNA was determined and the median z-score for all siRNA sequences with the same seed sequence was calculated. This z-score was subtracted from the z-score associated with each siRNA with that seed sequence to generate a seed-adjusted z-score value (Z) that was used when the results for the three siRNAs corresponding to each gene were compared (Marine et al., 2012)
As to AGAAUUCUGAGGGCGGAGC against UCN2, the seed-corrected z-score was -0.561.
In the case of UUACUGCUGAAUACAGACU against HRASLS, the seed-corrected z-score is -2.09.
In turn, UCUCUUGAGAGCGCGGUUG against RGS8 came in with a seed-corrected z-score of 1.31.
UUCGAGAGACUGACAUGCG against SYT14P1 came in with a seed-corrected z-score of -0.0146.
On to AGCUGGUCAAUGUAGUCGC against MAPK11, for which the seed-corrected z-score was 0.202.
Then UGUAUUUCCACGCGUGAGG against ZDHHC11, with -0.523; and AACUGGUUAUGGUAGUUGC against RMI2, with -2.9; and UUCAAGUUUGUUCUCAGAC against GOLGA6L7P, with -0.298.
The figure for UCAAUUCUGAGCUUCGGUC against SPATA13 is 0.999; for AUUCAUAGAAGUAUUCUGC against WIF1 it is -0.598; for UGACUAUUAGGUCUUUAGC against BCAT1 it is -0.111.
In turn, UGUUGUAGCAGAAUGAGGA against ARC gave a seed-corrected z-score of -3.81.
On to UUCGAGCUUUCUUAUGUCC against SLC12A6, for which the seed-corrected z-score came out at -0.303.
As for AUAGUUCGGAUCACAAUGC against NPSR1, the seed-corrected z-score was 0.18.
In turn, UCGUGAUUACGUUAAGUGC against CCNH had a seed-corrected z-score of 0.304.
The figure for UUUCAGCUGCGCUCGGUUC against GOLGA6L2 is -3.72; for UAUAUCAAAAUCCACUCGC against NDUFAF6 it is 1.27.
Then UCAUUCAUCAGGUUCAUGC against TPD52L1, with 1.32.
For the sequence UCACUGUAUCUAAUAAAGC against FRG1JP, the seed-corrected z-score stood at -0.744.
The figure for UAAAAUGUCUGACUCCUUG against CDKN1A is -0.147; for UAUUUGACUAGGCGACUUC against NET1 it is -2.17; for UCCGGAACAUAUGUUGUCG against TNFRSF11B it is -0.942.
Then UCUGCUACUCCAUUGAUCU against TRMT12, with -1.63; and UUUCUCUGAAGUUAAGUCC against G0S2, with -0.192.
Regarding AUUUGGGACACUCAAAGGG against ZBTB48, the seed-corrected z-score worked out at -0.672.
Turning to UCUGUGAACACCGGCAUGU against NCLN, the seed-corrected z-score came to 2.18.
In the case of AAUACGAUGACAAUAAGGC against FAM200A, the seed-corrected z-score is -0.251.
The figure for UCUGGGUACAAUCUGGUGU against CHCHD10 is -2.26; for UUCUCUAGGAUGGAAAACC against LOC728752 it is 0.253.
Then UUCGGAUAUAGAGGUAGGC against SNRNP200, with -2.46; and UCGUGGUUCUCAAUUUUGC against PKLR, with -0.494.
The figure for UCAGGAUCCAGACAGUUGC against TP53AIP1 is 0.541; for AUGCUUACAAGAUCUUGUC against USP44 it is -0.0422; for UGAAAAGCGCUGCUUAACC against PRSS45 it is 0.905.
Take UCUCUGACAAGUGUGAAGC against DKK1: the seed-corrected z-score turned out to be -0.0537.
UUUGAUUAAAAGGUCUCUG against PIGX displayed a seed-corrected z-score of -1.29.
For UUAGCUGCUCGGUAACUGG against EPB41, the seed-corrected z-score was -2.39.
Then UACUCUUCCAACGACAGGC against UQCC2, with 0.919; and UAAUGAGCAGUGACUCUGG against BTBD11, with 0.456; and UGUUCUCCUGCAGUUAUCC against WFDC3, with -0.0122.
ACAUAUAUAAGAAUAUCGG against ARL3 showed a seed-corrected z-score of -0.177.
Then AAAGGCCCAACAUCUGACU against ZDHHC8P1, with 0.314; and UUCCGGAUUACACCAGUGC against FAM171A2, with 0.108; and UCCAUAAUCUGUUUCGCUG against INTS4, with -1.43.
The figure for UAAUGCGAUACAACUCGAC against COX4I1 is 1.65.
Then UGUAGGACAAGCGCUGCUG against DGCR6, with -0.188.
With AAAAGGACUAUGUACAGCC against SNRPB, the seed-corrected z-score is -3.37.
Consider UUCUCACUCAUGUUGCCUC against ZNF768, for which the seed-corrected z-score was 0.198.
The figure for UUUCCCAUCCUUAAAGAGC against PTGS1 is -0.201; for UUAUGAACCCUGGAGCUCC against ADRB3 it is 0.000803; for UUGUCUUUCCGGCUAAAGC against ZFP64 it is -1.36.
With UUAUGAUCCAGGUAGAGGA against INHBE, the seed-corrected z-score was 0.817.
Then UGGAAUAUGACUCUUUGCC against STRA8, with -0.991; and UACUUUCAUAUGCAGGUCC against PCDH8, with -1.4; and UCAGGAUCUGUGGAUACUG against COPB2, with -2.55.
Then UUAGUUUCUACAUUAUUGU against ENTPD1-AS1, with 0.559.
In the case of UCAAGAGAAUUCUGUAAUC against C5orf60, the seed-corrected z-score is -0.0754.
In the case of UAUCCAGUACGUGAGGCCC against LRP5L, the seed-corrected z-score was -1.82.
The figure for AUCUGUAUAAUCGACAGGC against BARD1 is -1.42.
For the sequence AAAAGUGGAACUUCUUCUC against TTLL8, the seed-corrected z-score was -2.21.
The figure for UAGAGUGCUAAGGACAGGG against GFI1B is 0.226; for UUCUGCAAGCUCACUGUCC against TTC7A it is -0.896.
Then UAGGAUACAUUGCUGAUGC against CASC1, with -0.353.
In the case of UUUGUCUCAAGAAUUAUCA against SPTSSA, the seed-corrected z-score was 0.0457.
Take UCCAUAGCAGGAUUAUUGC against ACSL4: the seed-corrected z-score is -4.37.
For the sequence UAGGUAAGGACGGAAACGC against ZPBP2, the seed-corrected z-score was 0.591.
The figure for UCUAGAUCACCAAACAUCA against OR1N1 is 0.571.
UUUCGUAACCCUUCUGGGC against GNPTAB: the seed-corrected z-score was 0.263.
Sequence UUCCUUGACAAGCAUAACC against CARNMT1 returned a seed-corrected z-score of -0.155.
The figure for UGAGUUCCAGGUCUUAUGC against DEFB110 is -0.42; for UGUCUUUCAAACGUAGGCC against ZNF792 it is -3.5.
The figure for AUAUCUACGAUCUAUAUCU against LOC645553 is 0.695; for ACAGAUAUAACACUCAUCG against ANO10 it is -0.322.
The figure for UUACGUAAUCCAGGGAUCG against LANCL2 is -1.2; for UACAUUGUGAGAUCCCUGG against C17orf78 it is -2.15; for UAUGUCGUCUUGGAGAUCG against SNRNP27 it is -0.0915.
With UGAAAUAUCUCCAGGAUCU against EFCAB12, the seed-corrected z-score was 0.249.
Then AAAGGCUUAAUUUUUACCU against TOMM7, with 1.3.
The figure for ACAUGGCUGAUUAAUGUGG against ZNF890P is -0.143; for AAAUCUGCACUCUUGGUCA against RGS11 it is -2.54; for UAAGAUACUCGGGUUUCAC against ZADH2 it is -0.425.
Then UCACUAAUAGGAUCUUCGC against RAB3GAP1, with 0.413.
In turn, AAAGCGAGUUUUCUCAUCC against COPA returned a seed-corrected z-score of -4.21.
In the case of AACCGCUCCAUUUUUGCUC against POM121L12, the seed-corrected z-score was 0.212.
Then UUCUUUACAGCAUGAGGGC against CCL25, with 0.424.
